Drawing on PubChem BioAssay (NCI), this text covers growth inhibition for nine compounds.

Where “and” joins values, the source holds several entries; their conditions need not be identical. Equal values may be shown once. The panel holds about 79,000 compounds, 15% with a hit somewhere; the sample as a whole holds those more often. The source holds several records for some structures; these can differ, active in one and inactive in another. Calls of active or inactive are those of the source. Cut-off read from the data, not from the text of the source: active = growth inhibition above about 70%; inactive = the rest.

A short description of assay [1]: NCI Yeast Anticancer Drug Screen. Data for the rad50 strain (AID 155).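 Note: 0% = growth of vehicle-only cultures of the same strain.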 Conditions: S. cerevisiae rad50 strain growth inhibition, stronger effect = higher value. The method in brief: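 A DNA repair-deficient yeast mutant serves as the test organism; compound-induced growth inhibition is calculated against vehicle-treated cells.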
Assay [2] can be described thus: NCI Yeast Anticancer Drug Screen. Data for the mec2-1 strain (AID 157). Conditions: S. cerevisiae mec2-1 strain, stronger effect = higher value. The method in brief: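 Strain: mec2-1 (DNA repair/cell cycle alteration). Compound exposure, then growth measured; inhibition expressed relative to vehicle.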
A short description of assay [3]: NCI Yeast Anticancer Drug Screen. Data for the sgs1 mgt1 strain (AID 161).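 Note: 0% = growth of cultures given vehicle only.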 Conditions: S. cerevisiae sgs1 mgt1 strain, stronger effect = higher value. The method in brief: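 Mutant yeast exposed to compound; growth scored against vehicle-only wells.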
Assay [4] can be described thus: NCI Yeast Anticancer Drug Screen. Data for the cln2 rad14 strain (AID 165).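 Note: 0% = growth equal to vehicle treated cultures.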 Conditions: S. cerevisiae cln2 rad14 strain, stronger effect = higher value. The method, boiled down:
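Compounds are applied to the cln2 rad14 yeast strain, and growth is then compared with that of vehicle-treated cultures to give inhibition.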

Assay [5] in a line: NCI Yeast Anticancer Drug Screen. Data for the bub3 strain (AID 167). Conditions: S. cerevisiae bub3 mutant strain, stronger effect = higher value. The method in brief: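 Inhibition values come from growth of compound-treated mutant yeast normalised to vehicle-treated controls.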
The nature of assay [6]: NCI Yeast Anticancer Drug Screen. Data for the mlh1 rad18 strain (AID 175). Conditions: S. cerevisiae mlh1 rad18 strain growth inhibition, stronger effect = higher value. The method, boiled down:
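Read-out is yeast growth inhibition, calculated against vehicle-only controls. The compound was applied to a strain engineered with DNA damage repair alterations.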

The mark [7] stands for this setting: at 5.0 µM (retest, dose inferred, filed as 0.5).
The mark [8] stands for this setting: at 50.0 µM (retest, dose inferred, filed as 5.0).

For the compound `CC(C)O.CC(C)O.OCCN(CCO)CCO.OCCN(CCO)CCO.[Ti+2]`, the growth inhibition is 19% (inactive) in assay [1] (setting [7]); 36% (inactive) in assay [1] (setting [8]); 60% (inactive) in assay [1] (at 50.0 µM); 44% (inactive) in assay [2] (setting [7]); 96% (active) in assay [2] (setting [8]); 31.6% (inactive) in assay [2] (at 50.0 µM). Also, the growth inhibition in assay [3] (setting [7]) is 11% (inactive); in assay [3] (setting [8]), 20% (inactive); in assay [3] (at 50.0 µM), 52.9% (inactive); in assay [4] (setting [7]) it was 34% (inactive); in assay [4] (setting [8]), 70% (active); in assay [4] (at 50.0 µM), 4.3% (inactive). Further, the growth inhibition in assay [5] (setting [7]) was 99% (active); in assay [5] (setting [8]) it was 99% (active); in assay [5] (at 50.0 µM) it was 39.2% (inactive); in assay [6] (setting [7]) it was 22% (inactive); in assay [6] (setting [8]), 39% (inactive); in assay [6] (at 50.0 µM), 44.2% (inactive).
Turning to `N#CC(C#N)=Cc1cccc([N+](=O)[O-])c1`, the growth inhibition in assay [1] (setting [7]) is 42% (inactive); in assay [1] (setting [8]), 89% (active); in assay [1] (at 50.0 µM) it was -15.1% (inactive) and 98.2% (active); in assay [2] (setting [7]) it was 29% (inactive); in assay [2] (setting [8]) it was 92% (active); in assay [2] (at 50.0 µM), -11.1% (inactive) and 90.8% (active). The growth inhibition in assay [3] (setting [7]) is 13% (inactive); in assay [3] (setting [8]), 84% (active); in assay [3] (at 50.0 µM), -24.4% (inactive) and 99.2% (active); in assay [4] (setting [7]) it was 1% (inactive); in assay [4] (setting [8]) it was 28% (inactive); in assay [4] (at 50.0 µM), -4.8% (inactive) and 93.7% (active). Also, the growth inhibition in assay [5] (setting [7]) was 9% (inactive); in assay [5] (setting [8]), 76% (active); in assay [5] (at 50.0 µM), -8.45% (inactive) and 99.5% (active); in assay [6] (setting [7]) it was 33% (inactive); in assay [6] (setting [8]) it was 92% (active); in assay [6] (at 50.0 µM) it was -27.9% (inactive) and 97.8% (active).
Turning to `CC[n+]1c(/C=C/c2ccc(N(CCCl)CCCl)cc2)ccc2cc(I)ccc21`, the growth inhibition in assay [1] (setting [7]) is 99% (active); in assay [1] (setting [8]), 99% (active); in assay [1] (at 50.0 µM), 91% (active); in assay [2] (setting [7]) it was 99% (active); in assay [2] (setting [8]), 99% (active); in assay [2] (at 50.0 µM), 90.8% (active). In addition, the growth inhibition in assay [3] (setting [7]) was 99% (active); in assay [3] (setting [8]), 99% (active); in assay [3] (at 50.0 µM), 89.5% (active); in assay [4] (setting [7]), 99% (active); in assay [4] (setting [8]), 99% (active); in assay [4] (at 50.0 µM), 88.9% (active). In addition, the growth inhibition was 99% (active) in assay [5] (setting [7]); 99% (active) in assay [5] (setting [8]); 91.5% (active) in assay [5] (at 50.0 µM); 99% (active) in assay [6] (setting [7]); 99% (active) in assay [6] (setting [8]); 88.7% (active) in assay [6] (at 50.0 µM).
As to `Clc1ccc2c(NCCCCN3OC3c3ccccc3)ccnc2c1` (configuration not stated), the growth inhibition in assay [1] (setting [7]) is 30% (inactive); in assay [1] (setting [8]), 67% (inactive); in assay [1] (at 50.0 µM), 58.2% (inactive); in assay [2] (setting [7]), 22% (inactive); in assay [2] (setting [8]), 56% (inactive); in assay [2] (at 50.0 µM), 48.6% (inactive). Besides, the growth inhibition was 23% (inactive) in assay [3] (setting [7]); 57% (inactive) in assay [3] (setting [8]); 67.5% (inactive) in assay [3] (at 50.0 µM); 11% (inactive) in assay [4] (setting [7]); 32% (inactive) in assay [4] (setting [8]); 11.3% (inactive) in assay [4] (at 50.0 µM). The growth inhibition in assay [5] (setting [7]) was 24% (inactive); in assay [5] (setting [8]) it was 43% (inactive); in assay [5] (at 50.0 µM), 34.2% (inactive); in assay [6] (setting [7]), 30% (inactive); in assay [6] (setting [8]) it was 84% (active); in assay [6] (at 50.0 µM), 35.2% (inactive).
Turning to `O=c1c(O)c(-c2ccccc2)oc2ccccc12.[Pb]`, the growth inhibition in assay [1] (setting [7]) was 3% (inactive); in assay [1] (setting [8]) it was 97% (active); in assay [1] (at 50.0 µM), 94.7% (active); in assay [2] (setting [7]), -2% (inactive); in assay [2] (setting [8]) it was 97% (active); in assay [2] (at 50.0 µM), 92.6% (active). In addition, the growth inhibition in assay [3] (setting [7]) is 6% (inactive); in assay [3] (setting [8]) it was 24% (inactive); in assay [3] (at 50.0 µM), 98.4% (active); in assay [4] (setting [7]), -2% (inactive); in assay [4] (setting [8]) it was 98% (active); in assay [4] (at 50.0 µM), 47.8% (inactive). Besides, the growth inhibition in assay [5] (setting [7]) is -6% (inactive); in assay [5] (setting [8]), 98% (active); in assay [5] (at 50.0 µM), 96.2% (active); in assay [6] (setting [7]) it was 8% (inactive); in assay [6] (setting [8]), 98% (active); in assay [6] (at 50.0 µM), 98.1% (active).
As for `C=CCOc1cc2c(ccc1=O)-c1c(cc(OC)c(OC)c1OC)CCC2NC(C)=O` (configuration not stated), the growth inhibition was -3% (inactive) in assay [1] (setting [7]); 3% (inactive) in assay [1] (setting [8]); 96.1% (active) in assay [1] (at 50.0 µM); 3% (inactive) in assay [2] (setting [7]); 80% (active) in assay [2] (setting [8]); 87.6% (active) in assay [2] (at 50.0 µM). Moreover, the growth inhibition in assay [3] (setting [7]) is -18% (inactive); in assay [3] (setting [8]), 45% (inactive); in assay [3] (at 50.0 µM) it was 93.9% (active); in assay [4] (setting [7]) it was -5% (inactive); in assay [4] (setting [8]), -11% (inactive); in assay [4] (at 50.0 µM), 96.3% (active). The growth inhibition in assay [5] (setting [7]) is -5% (inactive); in assay [5] (setting [8]) it was 66% (inactive); in assay [5] (at 50.0 µM), 96.8% (active); in assay [6] (setting [7]) it was -5% (inactive); in assay [6] (setting [8]) it was 78% (active); in assay [6] (at 50.0 µM) it was 95.5% (active).
Regarding `Cc1ccc([PH+](c2ccc(C)cc2)c2ccc(C)cc2)cc1.Cc1ccc([PH+](c2ccc(C)cc2)c2ccc(C)cc2)cc1.[Cl][Hg][Cl]`, the growth inhibition is 98% (active) in assay [1] (setting [7]); 95% (active) in assay [1] (setting [8]); 47.6% (inactive) in assay [1] (at 50.0 µM); 99% (active) in assay [2] (setting [7]); 98% (active) in assay [2] (setting [8]); 97.2% (active) in assay [2] (at 50.0 µM). The growth inhibition is 99% (active) in assay [3] (setting [7]); 95% (active) in assay [3] (setting [8]); 99.5% (active) in assay [3] (at 50.0 µM); 93% (active) in assay [4] (setting [7]); 96% (active) in assay [4] (setting [8]); 29.3% (inactive) in assay [4] (at 50.0 µM). In addition, the growth inhibition was 98% (active) in assay [5] (setting [7]); 95% (active) in assay [5] (setting [8]); 99.3% (active) in assay [5] (at 50.0 µM); 99% (active) in assay [6] (setting [7]); 94% (active) in assay [6] (setting [8]); 95.9% (active) in assay [6] (at 50.0 µM).
Take `CCCCCCCCCCCCCCCCCC(=O)[O][Hg][c]1ccccc1`: the growth inhibition in assay [1] (setting [7]) was 33% (inactive); in assay [1] (setting [8]), 96% (active); in assay [1] (at 50.0 µM), 90.7% (active); in assay [2] (setting [7]), 43% (inactive); in assay [2] (setting [8]), 98% (active); in assay [2] (at 50.0 µM) it was 91.5% (active). The growth inhibition in assay [3] (setting [7]) is 100% (active); in assay [3] (setting [8]), 99% (active); in assay [3] (at 50.0 µM), 94% (active); in assay [4] (setting [7]), 99% (active); in assay [4] (setting [8]) it was 100% (active); in assay [4] (at 50.0 µM), 92.3% (active). The growth inhibition in assay [5] (setting [7]) was 99% (active); in assay [5] (setting [8]), 100% (active); in assay [5] (at 50.0 µM), 90% (active); in assay [6] (setting [7]) it was 34% (inactive); in assay [6] (setting [8]) it was 100% (active); in assay [6] (at 50.0 µM) it was 90.2% (active).
On to `Cc1cc[n+](C2=C(Nc3cc(C)cc(C)c3)C(=O)c3ccccc3C2=O)cc1`, for which the growth inhibition was -3% (inactive) in assay [1] (setting [7]); 9% (inactive) in assay [1] (setting [8]); 24.9% (inactive) in assay [1] (at 50.0 µM); -2% (inactive) in assay [2] (setting [7]); 11% (inactive) in assay [2] (setting [8]); 28.5% (inactive) in assay [2] (at 50.0 µM). The growth inhibition in assay [3] (setting [7]) was -1% (inactive); in assay [3] (setting [8]), 16% (inactive); in assay [3] (at 50.0 µM), 9.5% (inactive); in assay [4] (setting [7]) it was -9% (inactive); in assay [4] (setting [8]), 1% (inactive); in assay [4] (at 50.0 µM) it was 6.75% (inactive). The growth inhibition is 1% (inactive) in assay [5] (setting [7]); 45% (inactive) in assay [5] (setting [8]); 16% (inactive) in assay [5] (at 50.0 µM); -3% (inactive) in assay [6] (setting [7]); 15% (inactive) in assay [6] (setting [8]); 51.8% (inactive) in assay [6] (at 50.0 µM).
